# KCNQ2 inh – blocks the rat KCNQ2 potassium channel; O88943; CHO-K1 KCNQ2, FluxOR thallium flux, 20 min; hits give low values; B-score at 10 µM; 310,000 compounds, 1.1% hits; AID 2156;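 active means fluorescence ratio B-score at most minus 3 library SDs, with starting brightness B-score within 2 library SDs, cut at about -5.5 in these data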
# KCNQ2 enhance – enhances the rat KCNQ2 potassium channel; CHO-K1 KCNQ2, FluxOR thallium flux fluorescence; hits give high values; B-score at 10 µM; 310,000 compounds, 0.54% hits;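 active means fluorescence ratio B-score at least 3 SD of library B-scores, with initial fluorescence B-score within 3 of them, cut at about 5.3 in these data; same plate scores as AID 2156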;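 further: B-score of peak minus minimum over baseline fluorescence ratio after K+ and Tl+ stimulus; positive B-score means potentiation of KCNQ2 with more thallium influx and brighter signal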
# Kir21 confirm – confirmation of mouse Kir2.1 potassium channel inhibitors. Tl flux remaining, % of negative control (hits give low values), % at 10 µM. shares compounds with KCNQ2 enhance. 2,300 compounds, 41% hits. Kir2.1-expressing cells, FluxOR thallium flux fluorescence; hits give low values. AID 2032;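 active means Primary-screen hit whose thallium flux fell at least 3 control SD below untreated wells in both duplicates, with normal baseline fluorescence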;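 further: 0% = blank wells without stimulus and 100% = stimulated no-compound controls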
# HEK293 Tl flux – alters thallium flux in parental HEK293 cells, Kir2.1 counter-screen; shares compounds with KCNQ2 enhance; FluxOR thallium flux fluorescence; 0% = unstimulated blank wells; 2,300 compounds, 19% hits; FluxOR signal as % of negative control (100 = no effect), % at 10 µM; AID 2105;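 active means dye signal at least 3 control SD above or below untreated wells in both duplicates, raw fluorescence within 3, either direction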;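 further: percent is based on the flux ratio of peak minus minimum fluorescence over baseline F0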
# CHO-K1 ctr – alters thallium flux in parental CHO-K1 cells, KCNQ2 counter-screen. shares compounds with KCNQ2 enhance. FluxOR thallium flux fluorescence; zero = vehicle mean+3SD, 100% = vehicle-minus-blank window. activity increase over 3SD of controls, % at 10 µM. 1,200 compounds, 43% hits. AID 2282;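 active means signal rise of at least 3 SD above the untreated control mean, in both duplicate wells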;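 further: counter screen of KCNQ2 potentiator hits so any rise reflects channel-independent effects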
# KCNQ1 pot spec – tests whether KCNQ2 potentiators also act on human KCNQ1 | CHO KCNQ1 stable, FluxOR thallium flux fluorescence; beyond 3SD, as % of vehicle-control signal | 1,200 compounds, 28% hits | activation over 3SD threshold, % at 10 µM | shares compounds with KCNQ2 enhance;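 active means fluorescence ratio rise of at least 3 SD of vehicle wells above their mean, in both replicate wells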;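 further: 0% = vehicle mean plus 3 SD and 100% = vehicle minus unstimulated blank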
# Target sequence (P51787 whole entry, looked up): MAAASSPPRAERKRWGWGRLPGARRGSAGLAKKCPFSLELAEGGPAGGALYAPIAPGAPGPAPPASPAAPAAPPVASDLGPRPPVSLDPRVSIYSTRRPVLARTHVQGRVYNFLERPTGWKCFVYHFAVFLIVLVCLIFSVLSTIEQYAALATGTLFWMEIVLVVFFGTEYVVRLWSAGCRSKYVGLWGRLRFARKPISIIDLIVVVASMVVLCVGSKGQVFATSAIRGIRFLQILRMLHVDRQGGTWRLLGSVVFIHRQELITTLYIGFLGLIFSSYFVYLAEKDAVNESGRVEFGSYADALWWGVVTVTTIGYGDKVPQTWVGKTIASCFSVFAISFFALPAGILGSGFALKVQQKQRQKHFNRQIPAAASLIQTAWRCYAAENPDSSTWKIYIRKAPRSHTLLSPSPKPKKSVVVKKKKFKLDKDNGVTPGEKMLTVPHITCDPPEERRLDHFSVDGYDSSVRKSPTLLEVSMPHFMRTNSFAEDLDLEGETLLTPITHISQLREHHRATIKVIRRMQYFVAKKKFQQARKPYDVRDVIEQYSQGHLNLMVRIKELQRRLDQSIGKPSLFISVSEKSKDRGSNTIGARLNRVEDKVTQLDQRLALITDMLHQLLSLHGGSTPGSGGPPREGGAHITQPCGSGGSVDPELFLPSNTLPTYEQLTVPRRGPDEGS
# KCNQ2 pot confirm – confirmation of rat KCNQ2 potassium channel potentiators | potentiation, less the hit threshold, % at 10 µM | CHO-KCNQ2 cells, FluxOR thallium flux fluorescence | shares compounds with KCNQ2 enhance | 1,200 compounds, 68% hits;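 active means fluorescence ratio rising 3 SD or more over the vehicle control mean in both replicates, plus primary screen hit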;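 further: peak minus minimum thallium fluorescence divided by baseline after K/Tl stimulus; 0% = vehicle mean plus 3 SD and 100% = vehicle minus unstimulated blank difference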
# Kir2-1 sel – mouse Kir2.1 off-target activity of KCNQ2 potentiators. shares compounds with KCNQ2 enhance. HEK293 Kir2.1, FluxOR thallium flux fluorescence. activity over 3SD threshold, % at 10 µM. 1,200 compounds, 2% hits;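 active means fluorescence ratio rise of at least 3 SD above the vehicle-control mean, seen in both replicates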;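 further: 0% = vehicle mean plus 3 SD and 100% = vehicle minus no-stimulus blank window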
# KCNQ2 W236L pot – rat KCNQ2 W236L mutant potentiation by KCNQ2 potentiators; shares compounds with KCNQ2 enhance; CHO KCNQ2-W236L, automated patch clamp current; 940 compounds, 10% hits; current increase over 3SD of negative controls (%), hits give high values, % at 25 µM;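 active means current increase at least 3 SD of the untreated controls above them in both duplicate recordings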
# * hit, by the source's call; i = inactive; . = no result shown. Only some compounds are listed: those with a hit (about 1.6% of all), similar ones and a draw of the others.
SMILES,KCNQ2 inh,KCNQ2 enhance,Kir21 confirm,HEK293 Tl flux,others
S=C(NNc1ccc2ccccc2c1)NC1CCCCC1,i,.,.,.,
COc1ccccc1OCc1nn[nH]n1,i,0.07,.,.,
Cc1ccc(OCCOC(=O)Nc2ccccc2)cc1,i,1.1,.,.,
CC(C)c1ccc(OCC(=O)N(c2ccccn2)C2CCCCC2)cc1,i,.,.,.,
COc1ccc(S(=O)(=O)N2CCCCCC2)cc1NC(=O)c1c2c(nc3ccccc13)CCN(Cc1ccccc1)C2,i,.,.,.,
O=C(Cc1cccs1)N1CCN(c2ccc(F)cc2)CC1,i,1.2,.,.,
Cc1sc2ncnc(N3CCC(C(=O)Nc4ccccc4C(C)(C)C)CC3)c2c1C,i,.,.,.,
CC(C)c1ccc(Nc2ccc(C(=O)O)cc2[N+](=O)[O-])cc1,i,2.8,.,.,
CC1(c2ccc(Cl)c(Cl)c2)NC(=S)N2C1NC(=S)N2c1ccccc1 (stereo not given),i,.,.,.,
Cc1cc(-c2csc3nc[nH]c(=S)c23)cc(C)c1C,i,15*,i,262%*,CHO-K1 ctr=-9;KCNQ1 pot spec=-17;KCNQ2 pot confirm=36*;Kir2-1 sel=-20;KCNQ2 W236L pot=i
CCOC(=O)CSc1nc2ccccc2c(=O)n1CC,i,0.49,.,.,
CCN(CC)C(=S)SCC(=O)Nc1ccc(F)cc1,i,6.4*,i,i,CHO-K1 ctr=-11;KCNQ1 pot spec=-15;KCNQ2 pot confirm=3.2*;Kir2-1 sel=-43;KCNQ2 W236L pot=i
O=C(COc1cccc(Br)c1)N/N=C1\CCCc2ccccc21,i,.,.,.,
COc1ccc(-c2noc(N3CCC(C(=O)NC(C)c4ccccc4)CC3)n2)cc1 (stereo not given),i,.,.,.,
Cc1ccc(/C=C/C(=O)N2CC(C)CC(C)C2)o1 (stereo not given),i,6.2*,i,i,CHO-K1 ctr=-7;KCNQ1 pot spec=-7;KCNQ2 pot confirm=-1;Kir2-1 sel=-38;KCNQ2 W236L pot=i
CS(=O)(=O)c1nc(-c2cccs2)cc(C(F)(F)F)n1,-5.9*,-5.9,70%*,70%*,
CN(c1ccc(F)cc1)S(=O)(=O)c1ccc(Cl)c(C(=O)OCC(=O)NCc2ccco2)c1,i,8.8*,i,i,CHO-K1 ctr=15*;KCNQ1 pot spec=-14;KCNQ2 pot confirm=24*;Kir2-1 sel=-40;KCNQ2 W236L pot=i
CCN(CC)S(=O)(=O)c1ccc2[nH]c(=O)c3ccccc3c2c1,i,2.5,.,.,
CCOC(=O)C1(CCc2ccccc2)CCN(Cc2ccn[nH]2)CC1,i,.,.,.,
O=C(NCCS(=O)(=O)c1ccc(Br)cc1)c1c(F)cccc1F,i,0.46,.,.,
O=C(c1ccc(N2CCN(C(=O)c3ccc(F)c(F)c3)CC2)cc1)c1cccc(F)c1,i,.,.,.,
O=C(NCc1cccnc1)c1cc2nc(-c3ccc4c(c3)OCO4)cc(C(F)(F)F)n2n1,i,0.51,.,.,
COc1ccc(S(=O)(=O)N2CCCC2)cc1OC,i,0.02,.,.,
C=CCc1cc(Cl)ccc1OCCOCCN(C)C,i,.,.,.,
CCN1C(=O)/C(=C\c2ccco2)C(C(=O)OC)=C1C,i,0.9,.,.,
SMILES,KCNQ2 inh,KCNQ2 enhance,Kir21 confirm,HEK293 Tl flux,others
Cc1cc(Cl)cc(C)c1OCCOCCNCc1ccccc1,i,.,14%*,i,
O=C(c1ccco1)N(CCC(c1ccccc1)c1ccco1)Cc1ccco1 (stereo not given),-6.8*,-6.8,72%*,i,
O=C(Nc1ccc(N2CCOCC2)cc1N1CCOCC1)c1ncoc1-c1cccc(F)c1,i,.,.,.,
CCN1c2ccccc2-c2nc3ccccc3n2C1c1ccco1 (stereo not given),i,.,i,i,
COc1cc(C(=S)N2CCOCC2)cc(OC)c1OS(=O)(=O)c1ccc(C)cc1,i,0.57,.,.,
O=C(c1ccco1)N1CCN(c2nnc(-c3ccccc3)c3ccccc23)CC1,i,0.06,.,.,
CCOC(=O)N1CCN(S(=O)(=O)/C=C/c2ccccc2)CC1,i,0.73,.,.,
CN(C)CCCn1cnc2c(c1=N)C(c1ccccc1)c1ccc3ccccc3c1O2 (stereo not given),i,.,i,i,
Cc1nc(N)nc(N)c1CCCc1ccc(Cl)c(Cl)c1,i,.,37%*,68%*,
O=C(NC(=S)Nc1ccc(N2CCCCC2)cc1)c1ccco1,i,8.5*,i,i,CHO-K1 ctr=99*;KCNQ1 pot spec=4.1*;KCNQ2 pot confirm=40*;Kir2-1 sel=-25;KCNQ2 W236L pot=i
O=C(Nc1ccc(C(=O)N2CCCCC2)cc1)c1ccccc1Br,i,.,.,.,
COc1ccc(C2CC(c3ccccc3)=NN2C(=O)c2ccc(F)cc2)cc1 (stereo not given),i,0.66,.,.,
Cc1cc(C)c(S(=O)(=O)NCCc2ccccc2)c(C)c1,i,.,50%*,i,
CCOC(=O)CSc1nnc(-c2cc(OC)c(OC)c(OC)c2)o1,i,0.1,.,.,
CCOc1cccc2c1OC(c1cc(OC)c(OC)c(OC)c1)N1N=C(c3ccc(C)o3)CC21 (stereo not given),i,.,.,.,
CCN(CC(=O)NCc1ccc(Cl)cc1)C(=O)CCC(=O)c1ccc(F)cc1,i,.,.,.,
CC(=O)N(CC(C)(C)CC=C(C)C)c1ccccc1,i,.,54%*,i,
CCN(CC)c1ccc(NC(=O)c2cccc(F)c2)c(C)c1,i,17*,i,i,CHO-K1 ctr=-12;KCNQ1 pot spec=-8;KCNQ2 pot confirm=49*;Kir2-1 sel=-25;KCNQ2 W236L pot=i
O=C(NCC1(c2ccccc2)CCCC1)C(=O)NCC1(c2ccccc2)CCCC1,i,.,.,.,
CC1(c2ccccc2)CC(C)(C)N2C(=O)/C(=C3\SC(=S)NC3=O)c3cccc1c32 (stereo not given),i,32*,i,i,CHO-K1 ctr=-22;KCNQ1 pot spec=-22;KCNQ2 pot confirm=4.3*;Kir2-1 sel=-26;KCNQ2 W236L pot=i
COc1cccc(OC)c1OCCCOc1c(OC)cccc1OC,i,.,.,.,
CCC(C(=O)NN1C(=O)c2ccccc2C1=O)c1ccccc1 (stereo not given),i,.,.,.,
CS(=O)(=O)c1cccc(-c2nnc(NC(=O)C3=COCCO3)o2)c1,i,.,.,.,
C#CCNC(=O)C1=C[C@@H](C2CC2)C[C@@H](OCc2ccc(CO)cc2)O1,i,0.66,51%*,i,
